From PubChem BioAssay
hcGAS lum: blocks human cGAS activity. recombinant h-cGAS, ATP depletion, Kinase-Glo luminescence. Q8N884. inhibition, % at 12.5 µM. 0.081% of 290,000 active;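 note: 0% = vehicle reaction and 100% = reaction without DNA for no activity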
NPYLR7 ag: mosquito NPYLR7 agonism | HEK293T NPYLR7/Galpha15, GCaMP6s calcium fluorescence | activation, % at 10 µM | 0.15% of 270,000 active; in the data active = activation above about 40%;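 note: 0% = vehicle and 100% = reference agonist at the receptor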
mcGAS lum: blocks mouse cGAS activity; 0.15% of 160,000 active; inhibition, % at 12.5 µM; recombinant cGAS, Kinase-Glo ATP depletion luminescence; Q8C6L5;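 note: 0% = negative control wells and 100% = reference inhibitor with no enzyme activity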
Target sequence (Q8C6L5 whole entry, looked up): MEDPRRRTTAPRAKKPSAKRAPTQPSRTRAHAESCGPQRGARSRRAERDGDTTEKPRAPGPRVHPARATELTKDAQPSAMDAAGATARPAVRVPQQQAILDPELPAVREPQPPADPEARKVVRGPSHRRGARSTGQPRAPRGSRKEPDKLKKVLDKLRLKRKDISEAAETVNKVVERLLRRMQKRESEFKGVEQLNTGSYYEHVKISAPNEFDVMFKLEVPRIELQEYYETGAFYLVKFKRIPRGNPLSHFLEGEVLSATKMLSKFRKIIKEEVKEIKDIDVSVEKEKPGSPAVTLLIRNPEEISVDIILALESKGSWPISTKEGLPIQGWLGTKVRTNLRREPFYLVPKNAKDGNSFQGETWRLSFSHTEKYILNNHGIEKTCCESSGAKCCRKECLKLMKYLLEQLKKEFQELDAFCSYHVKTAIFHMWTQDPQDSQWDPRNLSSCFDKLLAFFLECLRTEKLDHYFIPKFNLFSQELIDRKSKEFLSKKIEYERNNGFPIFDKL
* = called active by the depositor; . = no result shown. Sampled rows, rich in hits. Any-hit rate of the full collection: about 0.3%. Cut-off read from the data, not from the text of the source, unless noted: active = inhibition above about 40%; inactive = the rest.

SMILES | hcGAS lum | NPYLR7 ag | mcGAS lum
O=C(C1CCC1)N(Cc1ccc(F)cc1F)CC1CC(c2ccc(Cl)cc2)=NO1 (stereo unspecified) | 2 | -7 | 0
COc1cccc(CN(C(=O)c2cccc(F)c2)C2CC2)c1OCc1nc(CO)cs1 | -9 | -6 | -7
CC(C)(C)c1cnc(CSc2cnc(NC(=O)C3CCNCC3)s2)o1 | -4 | 60* | -11
CN1C(=S)N(C2CCCCC2)C(=O)/C1=C\c1ccc2c(c1)OCO2 | -3 | 46* | -8
O=C(NCCSc1ccc(Cl)cc1)c1ccc2c(=O)n3c(nc2c1)CCC3 | 4 | 82* | .
Cc1ccc(-c2cc(C(F)(F)F)n3ncc(C(=O)Nc4cccc(Cl)c4Cl)c3n2)cc1 | -3 | 6 | -4
Cc1ccc2c(c1)NC(=O)c1cc(NC(=O)C3CCCC3)ccc1O2 | -4 | 6 | .
COc1ccc(CNc2ccc(S(=O)(=O)C(F)(F)F)cc2)cc1O | -8 | 12 | .
CCC(CO)(NC(=O)Nc1ccccc1)c1ccccc1 (stereo unspecified) | -7 | 8 | .
O=C(O)C1C2CC3C1C(=O)Oc1ccc(Br)cc1C1c4sc(=O)[nH]c4SC2C13 (stereo unspecified) | -1 | 13 | 41*
CN(Cc1cc(C(C)(C)C)n[nH]1)C(=O)[C@@H]1C[C@@H]2C=C[C@H]1C2 | -6 | -1 | .
N#CC1C(=N)SC(=N)C(C#N)C1c1cccc(Cl)c1Cl (stereo unspecified) | -2 | 14 | 18
CSC(C)C(=O)Nc1ccc(I)cc1 (stereo unspecified) | -4 | 8 | -5
Cc1ccc(C2=NN(C(=O)CN3CCCC3)C(c3ccccc3F)C2)cc1 (stereo unspecified) | -4 | -4 | -6
Nc1ccc(-c2c(-c3ccccc3)[nH]n(-c3cccc(F)c3)c2=O)cc1 | 1 | 29 | .
O=C(Sc1cccc2cccnc12)c1ccccc1Cl | 60* | -7 | 44*
CCc1nc2ccc(C(=O)N(C)C(C)C)cn2c1N(C)Cc1cc2ccccc2s1 | -3 | 11 | -4
O=C(CCl)Nc1nc(-c2ccccc2Cl)cs1 | -3 | 3 | 60*
O=C1C(Cl)=C(N2CCOCC2)C(=O)N1c1ccccc1F | -5 | 8 | .
COCCNC(=O)Cn1c(CO)cnc1SCC(=O)Nc1cccc(C(F)(F)F)c1 | -3 | 8 | .
O=c1ccccn1Cc1nc(-c2cc(Br)cs2)no1 | -7 | 16 | -16
CCOCCCN1C(=O)C(=Cc2ccccc2O)NC1=S | 1 | 120* | .
CCn1cc(C(=O)N2CCN(CC(=O)NC3CCCCC3)CC2)c2nn(-c3ccccc3)c(=O)c-2c1 | -11 | -2 | -10
COc1cc(C(=O)NCC2(c3ccccc3)CC2)ccc1C | -9 | 0 | .
COc1ccc(/C=C2\Oc3c(ccc4c3CN(Cc3ccncc3)CO4)C2=O)cc1 | 1 | 67* | -3
SMILES | hcGAS lum | NPYLR7 ag | mcGAS lum
COCc1cc(C)nc(OCC(=O)N/N=C\c2cc(I)c(O)c([N+](=O)[O-])c2)c1C#N | 28 | 0 | 67*
COc1cc(/C=C(\C#N)C(=O)c2ccc(O)c(O)c2)cc(I)c1O | 13 | 191* | 28
N#CCc1cc(-c2ccccc2)on1 | -13 | -7 | .
CC(C)S(=O)(=O)Oc1ccc(CN(C(=O)c2cccc(F)c2)C2CC2)cc1 | -11 | 24 | -4
Cc1ccc(NC(=O)CN2c3ccc(S(N)(=O)=O)cc3CC2C)cc1 (stereo unspecified) | -7 | 9 | -5
Cn1cc(C(=O)NCc2cccc(OCC(F)F)c2)ccc1=O | -2 | 9 | -7
O=C(Cn1nc2c(c1NC(=O)Cc1noc3ccccc13)CSC2)NCC1CCCO1 (stereo unspecified) | -4 | -4 | -3
OC(Cc1ccccc1)Cn1cnc(-c2ccccc2)c1-c1ccco1 (stereo unspecified) | -5 | 17 | -9
COc1cc([N+](=O)[O-])ccc1NC(=O)CCl | 1 | -4 | 70*
CCCCCc1ccc(C(=O)N2CCCN(C(=O)CN3CCc4sccc4C3c3cccc(F)c3)CC2)cc1 (stereo unspecified) | 2 | -2 | 1
Fc1ccccc1C1NCCc2cc3c(cc21)OCCO3 (stereo unspecified) | -8 | 0 | .
CCCC(=O)N(Cc1ccccc1)c1nc2c(OC)ccc(OC)c2s1 | -4 | -1 | -7
CCC(C)NC(=O)CN(C)C(=O)c1csc(Nc2cccc(C(F)(F)F)c2)n1 (stereo unspecified) | -9 | . | -6
CCCNc1ccc(C(=O)NC)cn1 | -2 | 11 | -5
Oc1cc(O)c2c(c1)O[C@H](c1ccc(O)c(O)c1)[C@@H](O)C2 | -2 | -1 | -5
Cc1sc(=NC(=O)c2cccc(C(F)(F)F)c2)n(C(C)C(=O)NC2CC2)c1C (stereo unspecified) | 184* | 7 | .
CCN1CCc2c(sc(NC(=O)CN3C(=O)CCC3=O)c2-c2nc3ccccc3s2)C1 | 45* | 24 | 44*
O[C@@H]1CN(Cc2ccc3c(c2)OCO3)CC[C@H]1c1ccc2c(c1)OCO2 | -3 | 2 | .
CCc1nn(-c2cccc(F)c2)c(CC)c1C(=O)NCCN(C)C | -6 | 15 | -4
NC(=NC1C2CC3CC(C2)CC1C3)Nc1ccc(I)cc1 (stereo unspecified) | -3 | 43* | .
Cc1nc2c(=O)n(CC(=O)N(c3ccccc3)C(C)C)nc(-c3ccco3)c2s1 | 2 | 2 | -8
CC(=O)Oc1ccccc1Cn1c(C)c(C(=O)NCc2cccc(C)c2)sc1=O | -6 | 7 | .
COC(=O)c1cc(N)c(/C=C/c2cccs2)s1 | -7 | 184* | .
CNC[C@@H](O)c1ccc(O)c(O)c1 | -3 | 55* | .
Fc1ccccc1-c1cnnc(N2CC[C@@H]3CCCC[C@H]3C2)n1 | -4 | 7 | .
C=CCOCC(O)CN(Cc1ccc2c(c1)OCO2)Cc1ccc(C)s1 (stereo unspecified) | -4 | 19 | 83*
